This note sets out measurements from PubChem BioAssay (NCATS).

Experiment [1] is described as follows: qHTS profiling of the MIPE4 collection as inhibitors of Plasmodium falciparum (3D7) proliferation (AID 743344).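 Further: scaled between DMSO vehicle wells and 0.29 µM artemisinin as full inhibition.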 The following applies: P. falciparum 3D7 in erythrocytes, SYBR Green DNA fluorescence, 72 h; at 28.5 µM unless noted. A digest of the protocol: (§1)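 Erythrocytes infected with P. falciparum (0.3% parasitemia, 2.5% hematocrit) incubated with compounds 72 h at 37 C, 5% CO2. Lysis with saponin/Triton buffer containing SYBR Green I, overnight at room temperature in the dark; DNA fluorescence (485/535 nm) normalised to 0.29 uM artemisinin and DMSO.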

Experiment [2] in a line: qHTS profiling of the MIPE4 collection as inhibitors of Plasmodium falciparum (DD2) proliferation (AID 743345). Particulars: P. falciparum Dd2 in erythrocytes, SYBR Green DNA, 72 h; at 28.5 µM unless noted. In a few lines:
as §1

Experiment [3] is described as follows: qHTS profiling of the MIPE4 collection as inhibitors of Plasmodium falciparum (DD2) proliferation (Rep 2) (AID 743346). The following applies: P. falciparum Dd2 in erythrocytes, SYBR Green DNA, 72 h; at 28.5 µM unless noted. A digest of the protocol:
as §1

The nature of experiment [4]: High-throughput drug toxicity screening in the BPDCN cell line Gen2.2 (AID 1224824).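 Further: cells exposed to compounds for 48 h before reading.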 Particulars: Gen2.2 BPDCN cells; at 45.8 µM (top of the series) unless noted. In a few lines:
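Seed 500 exponentially growing Gen2.2 cells/well; add compounds by pin tool; incubate 48 h, 37 °C, 5% CO2; add CellTiter-Glo, 15 min RT; read luminescence. % activity vs DMSO (100%) and bortezomib (0%).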

The nature of experiment [5]: High-throughput drug toxicity screening in the BPDCN cell line Cal-1 (AID 1224825). The following applies: Cal-1 BPDCN cell viability, qHTS; at 45.8 µM (top of the series) unless noted. In a few lines:
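Exponentially growing Cal-1 cells, 500 per well in phenol red-free RPMI with 10% FBS, were exposed to compounds for 48 h at 37 °C, 5% CO2. Viability was read by CellTiter-Glo luminescence and normalised to DMSO (100%) and 9.2 uM bortezomib (0%).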

A short description of experiment [6]: qHTS assay for measurement of the activity of small molecule inhibitors on Zika virus induced Caspase-3 activity in human iPSC derived neural progenitor cells (hNPCs) (AID 1224857; active means well fitted curve in the direction sought with a large enough effect; an effect the other way counts as inactive or inconclusive; further: nearly all actives have a fitted effect of over 65% in size; further: potency means the concentration at half of the fitted maximal effect). In a few lines: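 Caspase-3/7 induction by a 6-hour ZIKV infection was quantified with a luminescent Caspase-Glo 3/7 reagent incubated 30 minutes at room temperature. Compounds were preincubated with hNPCs for 1 hour; inhibition was calculated against uninfected and infected control wells.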

Experiment [7] is described as follows: qHTS assay for measurement of the activity of small molecule inhibitors on Zika virus induced Caspase-3 activity in human astrocytoma cells (AID 1224859; active means well fitted curve in the direction sought with a large enough effect; an effect the other way counts as inactive or inconclusive;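 further: plate controls were ZIKV-infected untreated cells for no effect and uninfected cells for full effect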). A digest of the protocol: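 In SNB-19 cells plated at 250 cells/well and grown 16-20 h, compounds were applied 1 h before ZIKV (2 FFU/cell). Six hours later caspase-3/7 luminescence was recorded.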
Experiment [8] is described as follows: qHTS Screen of the MIPE 4.0 Collection Against Ewings Sarcoma (RDES) (AID 1259252; active means well fitted curve in the direction sought with a large enough effect; an effect the other way counts as inactive or inconclusive; further: nearly all actives have a fitted effect of over 35% in size; further: potency means the concentration at half of the fitted maximal effect). In a few lines: (§2)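 Compound titrations go onto adherent log-phase cells 4 h after seeding, incubate 48 h at 37C, then CellTiter-Glo luminescence reports viability relative to DMSO and cell-free controls.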
The nature of experiment [9]: qHTS Screen of the MIPE 4.0 Collection Against Ewings Sarcoma (TC32) (AID 1259256; active means well fitted curve in the direction sought with a large enough effect; an effect the other way counts as inactive or inconclusive; further: nearly all actives have a fitted effect of over 45% in size; further: potency means the concentration at half of the fitted maximal effect). A digest of the protocol:
as §2

Experiment [10] can be described thus: qHTS profiling for inhibitors of Plasmodium falciparum (DD2) proliferation (AID 743323). The following applies: lower = more inhibition; at 28.7 µM (top of the series) unless noted. In a few lines: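 Parasite DNA quantified by SYBR Green fluorescence (ex 485, em 535 nm) after saponin/Triton lysis and overnight dark incubation. Cultures: 0.3% parasitemia, 2.5% hematocrit, 72 h, 37 C; data scaled between DMSO and 0.29 uM artemisinin.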

Experiment [11] can be described thus: qHTS profiling for inhibitors of Plasmodium falciparum (HB3) proliferation (AID 743324; active means well fitted curve in the direction sought with a large enough effect; an effect the other way counts as inactive or inconclusive;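 further: 100% = DMSO vehicle wells and 0% = artemisinin-treated control wells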). The following applies: Plasmodium falciparum HB3 blood-stage proliferation; at 28.7 µM (top of the series) unless noted. In a few lines:
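P. falciparum HB3 grown in erythrocytes (0.3% parasitemia, 2.5% hematocrit final) with compound for 72 h at 37 C, 5% CO2. Parasite DNA detected by SYBR Green after saponin/triton lysis overnight; normalized to 0.29 uM artemisinin and DMSO.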

A short description of experiment [12]: qHTS profiling of the MIPE4 collection as inhibitors of Plasmodium falciparum (HB3) proliferation (AID 743347).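 Further: plate controls were DMSO vehicle wells for no effect and artemisinin wells for full effect.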 The following applies: P. falciparum HB3 in erythrocytes, SYBR Green DNA, 72 h; at 28.5 µM unless noted. In a few lines: as §1
Experiment [13] in a line: Identifying Small Molecule Inhibitors of Pancreatic Cancer Stem Cells (A2780, Spheroid) (AID 1259357; active means well fitted curve in the direction sought with a large enough effect; an effect the other way counts as inactive or inconclusive;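 further: spheroids pre-formed over 14 days in stem cell medium on hydrogel; compound exposure lasted 48 h before the ATP luminescence read; 100% = DMSO treated cells and 0% = wells without cells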). Particulars: Potency: A2780 spheroid viability. A digest of the protocol: (§3)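 After a 4 h attachment period, compounds were pinned into wells and cultures held 48 h under standard incubator conditions. Viability was then measured as CellTiter-Glo luminescence following 10 min at room temperature.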

A short description of experiment [14]: Identifying Small Molecule Inhibitors of Pancreatic Cancer Stem Cells (SN12C, Adherent) (AID 1259358; active means well fitted curve in the direction sought with a large enough effect; an effect the other way counts as inactive or inconclusive;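 further: cell survival measured after 48 h of compound exposure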). A digest of the protocol: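 Viability is scored by CellTiter-Glo luminescence 48 h after dosing, expressed as percent activity against vehicle and no-cell references. Spheroid formats rely on cells cultured 14 days in stem cell media beforehand.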
Experiment [15] can be described thus: Identifying Small Molecule Inhibitors of Pancreatic Cancer Stem Cells (SN12C, Spheroid) (AID 1259360; active means well fitted curve in the direction sought with a large enough effect; an effect the other way counts as inactive or inconclusive;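 further: 100% = DMSO-treated cells and 0% = wells without cells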). Particulars: Potency: SN12C spheroid viability. A digest of the protocol:
as §3

Experiment [16] in a line: qHTS assay to identify small molecule inhibitors of chordoma cells - UCH-1 (AID 1259355; active means well fitted curve in the direction sought with a large enough effect; an effect the other way counts as inactive or inconclusive; further: on the % scale 0 is the no-effect control and ±100 the full control effect; nearly all actives have a fitted effect of over 55% in size). A digest of the protocol: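 Luminescent ATP read-out (CellTiter-Glo, 30min at room temperature) measured viability of UCH-1 cells exposed for 48hr to test drugs at 15 concentrations, co-dosed with a five-agent combination of auranofin, camptothecin, doxorubicin, rubitecan and topotecan.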

Experiment [17] can be described thus: qHTS assay to identify small molecule inhibitors of chordoma cells - UCH-2 (AID 1259356; active means well fitted curve in the direction sought with a large enough effect; an effect the other way counts as inactive or inconclusive; further: on the % scale 0 is the no-effect control and ±100 the full control effect).

Inconclusive results are not listed. Active and inactive are the calls of the source. Unless noted, how the calls were made is not given here.

For `Cc1ccc(S(=O)(=O)OCC(=O)Nc2ccc(C(=O)O)c(O)c2)cc1`, the parasite growth, % of DMSO control in experiment [1] was 61.2%. This molecule also yielded a parasite growth remaining, % of DMSO control (lower = more inhibition) in [2] of 85.7%. The parasite growth, % of control (lower = inhibition) in [3] turned out to be 124%. Moreover, in [4], the cell viability, % of control (lower = more cytotoxic) amounted to 96.8%. Moreover, the viability (% of control) in experiment [5] worked out at 25.4%. Also, the Potency result in experiment [6] and in experiment [7] was “inactive” throughout. The Potency in experiment [8] and in experiment [9] was 11.8 µM (active) throughout.
In turn, `CN1C(=O)C(Cc2c[nH]c3ccccc23)NC1=S` (stereo unspecified) gave an activity, percent of control in experiment [10] of 91.5%. For the same molecule, the remaining proliferation (% of control), lower = more inhibition in [11] was determined as 73.5%. The parasite growth, % of DMSO control in [1] stood at 338%. In experiment [2], this molecule registered a parasite growth remaining, % of DMSO control (lower = more inhibition) of 99%. The parasite growth, % of control (lower = inhibition) in [3] stood at 123%. Further, in experiment [12], the growth, % of control turned out to be 245%. The cell viability, % of control (lower = more cytotoxic) in experiment [4] is 70.1%. Also, in experiment [5], the viability (% of control) is 106%. Also, the Potency result in experiment [6], in experiment [7], in experiment [8], in experiment [9], in experiment [13] and in experiment [14] was “inactive” throughout. Besides, the Potency result in experiment [15] is “inactive”.
As for `c1ccc(CNc2nc(N3CCOc4ccccc43)nc3c2CCCC3)cc1`, the parasite growth, % of DMSO control in experiment [1] was found to be 10.7%. For the same molecule, the parasite growth remaining, % of DMSO control (lower = more inhibition) in experiment [2] is 70.4%. Besides, the parasite growth, % of control (lower = inhibition) in experiment [3] amounted to 21.3%. Besides, the growth, % of control in [12] was found to be 8.4%. The cell viability, % of control (lower = more cytotoxic) in [4] worked out at 233%. For the same molecule, the viability (% of control) in experiment [5] worked out at 95.6%. Also, the Potency result in experiment [6], in experiment [7], in [8] and in [9] was “inactive” each time.
`CN1CC(=O)N2C(Cc3c([nH]c4ccccc34)[C@H]2c2ccc3c(c2)OCO3)C1=O` (stereo partly specified) came in with a parasite growth, % of DMSO control in experiment [1] of 14%. The molecule further displayed a parasite growth remaining, % of DMSO control (lower = more inhibition) in experiment [2] of 17.5%. Further, in experiment [3], the parasite growth, % of control (lower = inhibition) was 23.9%. For the same molecule, the growth, % of control in experiment [12] stood at 11.5%. For the same molecule, the cell viability, % of control (lower = more cytotoxic) in experiment [4] is 110%. Further, the viability (% of control) in [5] was determined as 85.7%. For the same molecule, the Potency in experiment [6] is 3.72 µM (active). Further, the Potency entry in [7], in experiment [8] and in experiment [9] was “inactive” each time. Further, the outcome in experiment [16] and in [17] was inactive.
In turn, `CN1CCC(COc2cnc(-c3cccc(Cn4nc(-c5cccc(C#N)c5)ccc4=O)c3)nc2)CC1` returned a parasite growth, % of DMSO control in experiment [1] of 10.4%. The same molecule registered a parasite growth remaining, % of DMSO control (lower = more inhibition) in experiment [2] of 10.5%. The parasite growth, % of control (lower = inhibition) in experiment [3] came out at 15.3%. The growth, % of control in experiment [12] is 4.54%. In [4], the cell viability, % of control (lower = more cytotoxic) stood at 92.7%. Moreover, the viability (% of control) in [5] was 5.37%. Further, the Potency result in experiment [6] and in experiment [7] was “inactive” in each case. Also, the Potency in experiment [8] is 7.43 µM (active); in experiment [9] it was 20.9 µM (active).
